Molecules are shown by their SMILES. Inconclusive results are not listed. A number with no mark means an inactive call. The source made the active and inactive calls. The call rests on the fitted dose curve. Starred links: 1 amine or outer side, 2 acyl side, 3 side chain; linkers in the order of their positions; H or OH if unused. Positions of bridges follow the written chain, without caps; N, C: chain ends. Non-standard residues stand in square brackets, D forms with d. Residues, ends and D or L forms follow the SMILES beside them. ξ: configuration not given here. *: point of attachment. Phe(3R-OH) = O=C([C@@H](N[*:1])[C@H](O[*:3])c1ccccc1)[*:2]; NMeTrp(4-OMe) = CN[C@@H](Cc1c[nH]c2cccc(OC)c12)C(=O)O; ξThr(3R)(O-yl) = C[C@@H](O[*:3])C(N[*:1])C(=O)[*:2]; NMeThr(3ξ) = CN[C@H](C(=O)O)C(C)O; NMeL = CN[C@@H](CC(C)C)C(=O)O; NMeV = CN[C@H](C(=O)O)C(C)C; ξIle = CC[C@H](C)C(N)C(=O)O; Octanoyl = CCCCCCCC(=O)*; ξV = CC(C)C(N)C(=O)O

A short description of this test: qHTS for inhibitors of Rabies Virus screened against the NCATS CANVASS Library (AID 1347402). Further: 0% is about no effect. Particulars: Rabies virus infection cell assay; series mostly up to 45.9 µM. In general terms: Quantitative high-throughput screening tests each substance at several concentrations.
With `Cc1cc(O)cc2c1C(=O)c1c(O)cc(O)cc1C2=O`, the outcome was inactive.
The same measure, in the same setting: for `C/C=C/C=C/C1(O)C2C=C3C(=O)CC45C(=O)C(O)=C(C)C(=O)C4C1C1(C(=O)C(O)=C(C)C(=O)C351)C2C` (stereo not given) the value was “inactive”; for `CC(C)[C@]12CC[C@@]3(C)[C@H](C)CC[C@H](O)[C@@]3(CC1)c1cc3c(cc12)[nH]c1ccccc13`, “inactive”.
Take `CO[C@H]1[C@@H](OC(=O)/C(C)=C\[C@@H]2O[C@@H]2[C@H]2O[C@H]2C)[C@H](O)[C@H](OCC23C[C@@H]4[C@H](C)CC[C@H]4C4(C=O)CC2C=C(C(C)C)C34C(=O)O)O[C@@H]1C` (stereo not given in full): the compound was classed as inactive.
On the same count and under the same terms, for `C=C1[C@@]2(C)CC3C4(C)CCC(O)C(C)(C)C4CCC3(C)[C@]1(C(=O)OC)C(=O)C(C)(O)C2=O` (stereo not given in full) the value was “inactive”; for `O=C1CCC(=O)N(O)CCCCCNC(=O)CCC(=O)N(O)CCCCCNC(=O)CCC(=O)N(O)CCCCCN1`, “inactive”.
For the compound `C[C@@H]1O[C@@H](O[C@@H]2[C@@H](O)[C@H](O[C@@H]3[C@@H](O)[C@@H](O)C(O[C@H]4[C@H](OC(=O)[C@]56CCC(C)(C)C[C@H]5C5=CCC7[C@@]8(C)C[C@H](O)[C@H](O[C@@H]9C[C@H](CO)[C@@H](O)[C@H](O)[C@H]9O)[C@@](C)(CO)C8[C@H](O)C[C@@]7(C)[C@]5(C)CC6)OC[C@H](O)[C@@H]4O)O[C@H]3C)OC[C@H]2O)[C@H](O)[C@H](O)[C@H]1O` (stereo not given in full), the compound was called inactive.
Same read-out and setting: for `COc1cc2c(cc1OC)[C@@H](c1ccc3c(c1)OCO3)C(C)[C@@H](C)C2=O` (stereo not given in full) the value was “inactive”; for `CN1CCc2cc3c(c4c2C1(C)C(=O)c1cc(O)ccc1-4)OCO3` (stereo not given), “inactive”; for `Oc1ccc([C@H]2Oc3ccc(/C=C/c4cc(O)cc(O)c4)cc3C2c2cc(O)cc(O)c2)cc1` (stereo not given in full), “inactive”.
As for `C=C1CCC2C(C)(C(=O)O)CCC(CC/C(C)=C/C(=O)NC(CCC(N)=O)C(=O)O)[C@@]2(C)C1` (stereo not given in full), the call was inactive.
`CCCCCCCC(=O)N[C@@H](CC(C)C)C(=O)N[C@H](C=O)CCC(=O)O` (Octanoyl-Leu-Glu-aldehyde): the call was inactive.
Still for that read-out and setting: for `CC1=CC[C@@]2(C[C@@H]1O)[C@@H](C(=O)O)CC[C@H]2C(C)C` the value was “inactive”.
The same measure, in the same setting: for `COC(=O)[C@@]1(C)CCC[C@]2(C)c3cc(OC)ccc3CC[C@@H]12` the value was “inactive”; for `COc1cc(/C=C/C(=O)O)ccc1O`, “inactive”.
In the case of `CC1C(=O)C23CCC1C[C@@]21O[C@H]2C(C)(C)C=CC(=O)[C@@]23COC1=O` (stereo not given in full), the result was inactive.
On the same count and under the same terms, for `COc1ccc2[nH]c3c(c2c1)CCN1C[C@H]2C[C@@H](OC(=O)c4cc(OC)c(OC)c(OC)c4)[C@H](OC)[C@@H](OC)[C@H]2C[C@H]31` the value was “inactive”; for `CO[C@@H]1[C@H](O)[C@@H](C)O[C@@H](OC[C@@H]2C(C)OC(=O)/C=C/[C@H](C)C(O[C@@H]3O[C@H](C)CC4(OC(=O)O[C@@H]4C)C3O)[C@@H](C)CC(C)C(=O)/C=C/[C@H]3OC23)[C@@H]1OC` (stereo not given in full), “inactive”; for `CC(=O)O[C@H]1CC[C@@]2(C)C(CC[C@]3(C)C2CC=C2C4CC(C)(C)CC[C@]4(C)CC[C@]23C)C1(C)C` (stereo not given in full), “inactive”.
Still for that read-out and setting: for `C=C[C@]1(C)CC[C@@H]([C@H](C)C(=O)/C=C/C(C)(C)O)O1` the value was “inactive”; for `O=C1CC(c2ccc(O)cc2)Oc2cc(O)ccc21` (stereo not given), “inactive”; for `CC1(C)CCC[C@]2(C)[C@@H]1CC[C@@]13C[C@@H](CC[C@H]12)C(C)(O)C3` (stereo not given in full), “inactive”.
Still for that read-out and setting: the result for `C/C(=C\[C@H](C)C(=O)/C=C/CC1CC(=O)NC(=O)C1)[C@@H]1OC(=O)CCCC/C=C/[C@H](O)[C@@H](O)[C@@H]1C` reads “inactive”; that for `C[n+]1cc2cc(C(N)=O)[nH]c3c(=N)c(Cl)c(N)c1c23`, “inactive”.
Consider `C/C(=C\[C@H](C)C(=O)CCCC1CC(=O)NC(=O)C1)C(O)[C@@H](C)[C@H](O)C/C=C/CC/C=C/C(=O)O` (stereo not given in full), for which the outcome was inactive.
`C[C@@H]1C(=O)[C@]23CC[C@H]1C[C@]21O[C@H]2C(C)(C)C=CC(=O)[C@]23COC1=O`: the call was inactive.
On the same count and under the same terms, the result for `O=Cc1ccc2n1C[C@]1(C[C@H](O)[C@@H](CO)O1)OC2` reads “inactive”; that for `C=C[C@](Cl)(CBr)CCC=C(C)C`, “inactive”.
For the compound `CC[C@@H]1C[C@@]2(CC)OC(=O)[C@@]3(CC)[C@H](CC)[C@@H]1[C@@H]23`, the outcome was inactive.
The same measure, in the same setting: the result for `C=C[C@]1(C)CC[C@@H]([C@H](C)C(=O)OCC)O1` reads “inactive”.
Same read-out and setting: the result for `CC(=O)[C@@H]1[C@@H](O)C[C@H]2[C@]3(C)CC[C@H]4C(C)(C)CCC[C@]4(CO)[C@H]3C[C@H]3OC(=O)[C@@H]1[C@@]32C` reads “inactive”.
The same measure, in the same setting: for `C=C1C[C@@]23C=CC(=O)[C@@](C)(CCCC(C)C(=O)O)[C@@H]2C[C@@H]1CC3` (stereo not given in full) the value was “inactive”; for `OCc1ccc2ocnc2c1`, “inactive”.
As for `O=C1c2c(O)cc(O)cc2O[C@@H](c2ccc(O)cc2)[C@@H]1c1c(O)cc(O)c2c(=O)cc(-c3ccc(O)c(O)c3)oc12`, the call was inactive.
On the same count and under the same terms, the result for `CNc1ccc(Cl)cc1C(=O)OC[C@]1(C)[C@H]2CC[C@]3(C)[C@@H](C[C@@H](OC)[C@H](C)[C@H]3C3=C(O)C(=O)OC3O)[C@]2(C)CC[C@H]1O` (stereo not given in full) reads “inactive”.
The same measure, in the same setting: the result for `C[C@@H]1O[C@H](c2c(O)cc(O)c3c(=O)cc(-c4ccc(O)cc4)oc23)[C@H](O)[C@H](O)[C@H]1O` reads “inactive”; that for `CC1(C)C=Cc2c(ccc3c2OC[C@@H](c2ccc(O)cc2O)C3)O1`, “inactive”.
Same read-out and setting: the result for `C[C@@]12CCC[C@@](C)(C(=O)O)[C@H]1C[C@@H](O)[C@]13C[C@H]4C[C@H](O[C@@]4(C)C1)[C@@H]23` reads “inactive”.
Take `COc1ccc([C@@H]2CC(=O)c3c(cc(O)c(C/C=C(\C)CCC=C(C)C)c3O)O2)cc1`: the activity change, negative = inhibition was -26.8% [at 9.14 µM].
Take `CC[C@H](C)C(NC(=O)[C@@H](NC)C(C)C)C(=O)NC1C(=O)N(C)[C@@H](C(C)O)C(=O)N[C@@H](C(C)C)C(=O)N(C)[C@@H](CC(C)C)C(=O)NC(C(C)C)C(=O)N(C)[C@@H](C(C)C)C(=O)N(C)[C@@H](Cc2c[nH]c3cccc(OC)c23)C(=O)N[C@@H](C(C)C)C(=O)N[C@@H]([C@H](O)c2ccccc2)C(=O)N[C@@H](C(C)C)C(=O)O[C@@H]1C` (stereo partly drawn) (H-[NMeV][ξIle][ξThr(3R)(O-yl)][NMeThr(3ξ)]V[NMeL][ξV][NMeV][NMeTrp(4-OMe)]V[Phe(3R-OH)]V; ester 3-C): the outcome was inactive.

For the origin of these results see PubChem BioAssay (NCATS).
